# Assay results taken from PubChem BioAssay (NCI).
# The panel holds about 83,000 compounds, 20% with a hit somewhere; the sample as a whole holds those more often.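 Activity criterion: percent growth below 10, measured after cells in 96-well plates were exposed to a single compound concentration for 48 hours.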 A number with no mark means an inactive call. Calls of active or inactive are those of the source.
# Columns and labels:
# Assay in all cases: NCI-60 one-dose screen, 48 h (100 = growth as untreated, 0 = no growth, -100 = all killed)
# Conditions in all cases: 10 µM unless noted
# NCI-H23 lung = tested on: NCI-H23 lung
# NCI-H226 lung = tested on: NCI-H226 lung
# NCI-H322M lung = tested on: NCI-H322M lung
# HOP-62 NSCLC = tested on: HOP-62 NSCLC
# NCI-H460 lung = tested on: NCI-H460 lung
# HOP-92 NSCLC = tested on: HOP-92 NSCLC
# NCI-H522 lung = tested on: NCI-H522 lung
# A549/ATCC NSCLC = tested on: A549/ATCC NSCLC
# 786-0 renal = tested on: 786-0 renal
# COLO 205 colon = tested on: COLO 205 colon
# DU-145 prostate = tested on: DU-145 prostate
# K-562 leukemia = tested on: K-562 leukemia
# MALME-3M melanoma = tested on: MALME-3M melanoma
# MDA-MB-231 breast = tested on: MDA-MB-231 breast
# RXF 393 renal = tested on: RXF 393 renal
# SF-268 CNS = tested on: SF-268 CNS
# SF-295 CNS = tested on: SF-295 CNS
# SF-539 CNS = tested on: SF-539 CNS
# UACC-257 melanoma = tested on: UACC-257 melanoma
# M14 melanoma = tested on: M14 melanoma
SMILES,growth (NCI-H23 lung),growth (NCI-H226 lung),growth (NCI-H322M lung),growth (HOP-62 NSCLC),growth (NCI-H460 lung),growth (HOP-92 NSCLC),growth (NCI-H522 lung),growth (A549/ATCC NSCLC),growth (786-0 renal),growth (COLO 205 colon),growth (DU-145 prostate),growth (K-562 leukemia),growth (MALME-3M melanoma),growth (MDA-MB-231 breast),growth (RXF 393 renal),growth (SF-268 CNS),growth (SF-295 CNS),growth (SF-539 CNS),growth (UACC-257 melanoma),growth (M14 melanoma)
CC(C)(C)C(=O)Nc1nc2c(s1)CCc1ccn(S(=O)(=O)c3ccccc3)c1-2,82.5%,92.4%,83.3%,93.4%,96.2%,96.2%,66.7%,76.6%,81.8%,112%,99.1%,69%,99.6%,95.8%,116%,89.5%,91.7%,99.4%,95%,
CN1CCN(C(=O)/C=C/c2ccc([N+](=O)[O-])o2)CC1,98.1%,110%,111%,134%,91%,85.9%,4.39% (active),53.8%,110%,76.2%,92.6%,86.6%,22.6%,87.8%,-14.9% (active),87.6%,134%,107%,1.85% (active),92.4%
O=c1cc(Cl)[nH]c(=O)[nH]1,98.9%,97.5%,98.9%,83.2%,108%,98.2%,67.7%,79.5%,101%,97.5%,107%,104%,112%,111%,101%,101%,101%,105%,89.1%,
CCCN1C(=O)CSC1=Nc1ccc2cc3ccc(N=C4SCC(=O)N4CCC)cc3nc2c1,35.8%,32.2%,86.4%,47.6%,36.8%,57.1%,31.4%,41.4%,8.44% (active),36.8%,83.7%,21.4%,33.5%,18.5%,-27.9% (active),62.9%,23%,46%,43.9%,50.7%
COc1ccc(Cl)cc1NC(=O)c1cc2c([nH]1)-c1nc(N)sc1CCC2,86.4%,95.6%,87.1%,102%,109%,132%,64.3%,69.6%,99.7%,121%,101%,74.7%,101%,105%,114%,98.2%,106%,99.4%,91%,97.6%
COc1ccc2c(c1)nnc1c3cccnc3[nH]c21,25.5%,19.7%,43.3%,6.44% (active),-49.4% (active),-36.5% (active),-34.4% (active),40.8%,-37.2% (active),-62.3% (active),-18.3% (active),-41.1% (active),11.4%,0.316% (active),-67.2% (active),-24.8% (active),39.8%,-48.7% (active),33.5%,
Cc1ccc(N(CC2=NCCN2)c2cccc(O)c2)cc1,100%,100%,91.5%,103%,107%,91.2%,102%,98.8%,96.8%,119%,112%,86.3%,90.4%,113%,98.5%,107%,83.3%,106%,103%,103%
COc1cc(-c2nc3ccccc3s2)ccc1OCc1nc2n(n1)S(=O)(=O)c1ccccc1N2C,92.7%,101%,68.9%,46.1%,101%,1.17% (active),60.7%,91.1%,62.1%,102%,87.7%,71.1%,39.4%,84.6%,58.3%,94.4%,61.3%,52.4%,104%,76.8%
COc1ccc(-c2ccc(NC(=O)Nc3cccc(C(F)(F)F)c3)c(C)n2)cc1,47.6%,58.1%,64.4%,68%,48.7%,68.8%,28.5%,42.5%,77.3%,84.5%,68.8%,32.5%,90.6%,68.6%,85.9%,74.5%,47.6%,80.8%,61.4%,37.2%
Cc1cccc(Cc2cnc(NC(=O)CCc3ccc(C)o3)s2)c1,35.3%,35.1%,45.9%,47.5%,4.15% (active),64.9%,4.74% (active),26.1%,29.8%,-9.57% (active),18.8%,6.63% (active),82.8%,15.4%,8.05% (active),38%,10.4%,2.41% (active),79.6%,11.5%
O=C(Nc1ccc(-n2cc(-c3ccncc3)c(-c3ccc(O)c(Cl)c3)n2)cc1)c1cc(C(F)(F)F)cc(C(F)(F)F)c1,82%,93.7%,75.2%,81.2%,45%,6.71% (active),62.8%,54.8%,53.1%,82.6%,65%,36.7%,77.7%,21.3%,-21.1% (active),56%,31%,57.7%,77.1%,30.2%
O=C(O)c1ccc(-n2cc(/C=N/Nc3ccccc3F)c(-c3ccc(O)cc3)n2)cc1,92.3%,95.3%,79.1%,91.7%,101%,95.6%,48.3%,86.8%,84%,95.9%,97%,13%,92.7%,85.2%,92.6%,78.6%,80.5%,85.9%,103%,73.5%
c1cncc(-c2nc3ccccc3[nH]2)c1,84.4%,92.7%,101%,83.2%,105%,103%,99.8%,93.9%,107%,89.1%,112%,102%,109%,83.4%,94.6%,105%,118%,97.8%,27.7%,99.7%
COc1ccc(Cn2cc(COc3ccc4c5ccnc(C)c5n(CCCc5ccccc5)c4c3)nn2)cc1,85.6%,99.4%,79.5%,90.7%,62.6%,83.3%,64.4%,75.3%,80.4%,69.2%,84.3%,63.2%,81.6%,65.6%,58.8%,76.6%,92.3%,58.7%,90.2%,83.1%
COc1cccc(C2CC(c3cc(OC)c(OC)c(OC)c3)=NN2)c1 (configuration not stated),89.6%,91.7%,99.6%,83%,93.7%,80%,80.3%,84.4%,86.9%,106%,104%,14.5%,91.6%,98%,83.8%,93%,81.8%,92.2%,99.4%,83%
COc1cc(C(=O)N2CCN(C(=O)c3cc(OC)c(OCc4ccccc4)cc3N)CC2)c(N)cc1OCc1ccccc1,86.8%,122%,99.3%,108%,115%,86.1%,103%,107%,104%,115%,111%,7.24% (active),91.1%,94.7%,98.6%,108%,102%,104%,98.5%,111%
